Screening data (PubChem)
VP16 counter: inhibits Gal4-VP16 luciferase reporter, ROR gamma counter-screen; Drosophila S2 Gal4-VP16 UAS-luciferase, luminescence, 20 h; Potency, µM (highest dose often 53.6 µM), actives largely listed as inhibitors; actives 3.5% (n = 310,000);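 further: Gal4-VP16 expression switched on by copper sulfate through the metallothionein promoter; nearly all actives have a fitted effect of over 50% in size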
BCR signal inh: chronic active BCR signaling inhibition | AID 493014 | actives 0.05% (n = 340,000) | ABC-DLBCL IkBa-CBG/CBR reporter, luminescence ratio, 4 h | Potency, µM (doses to about 46.1 µM), actives largely listed as inhibitors; active means well fitted inhibition curve with a large enough effect in the signal ratio, with a control signal flat, not every such curve was filed as active; inconclusive means small, poorly fitted or top-dose-only effect, or effect the other way, or a change in a side signal; the % refers to the signal ratio
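TMD8 human ABC-DLBCL cells with doxycycline-inducible IκBα–green luciferase fusion and unfused red luciferase, in 0.5% FBS medium; compounds up to 46 uM, 4 h at 37C. Green/red luminescence ratio, filter-overlap corrected, fitted to concentration-response curves.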
RORg inh: blocks mouse ROR gamma transcriptional activity | Potency, µM (top dose mostly 53.6 µM), usual class: inhibitors | P51450 | Drosophila S2 Gal4-RORgamma UAS-luciferase reporter, 20 h | AID 2551 | actives 5.4% (n = 310,000); further: nearly all actives have a fitted effect of over 60% in size
Target sequence (P51450 whole entry, looked up, the tested form may be a part): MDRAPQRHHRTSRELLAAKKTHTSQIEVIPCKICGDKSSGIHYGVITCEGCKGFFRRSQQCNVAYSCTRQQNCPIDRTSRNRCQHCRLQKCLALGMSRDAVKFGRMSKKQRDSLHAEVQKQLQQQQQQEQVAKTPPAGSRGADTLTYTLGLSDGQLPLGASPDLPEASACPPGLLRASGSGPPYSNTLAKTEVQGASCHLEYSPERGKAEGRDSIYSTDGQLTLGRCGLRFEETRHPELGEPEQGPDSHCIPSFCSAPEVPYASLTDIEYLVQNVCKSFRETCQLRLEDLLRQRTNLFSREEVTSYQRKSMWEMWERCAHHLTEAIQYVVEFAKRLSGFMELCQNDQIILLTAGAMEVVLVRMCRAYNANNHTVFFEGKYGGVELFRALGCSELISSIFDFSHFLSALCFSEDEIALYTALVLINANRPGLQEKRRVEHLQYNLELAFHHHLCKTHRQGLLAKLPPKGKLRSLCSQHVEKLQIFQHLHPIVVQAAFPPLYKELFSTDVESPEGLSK
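Luciferase reporter read in Schneider cells carrying Gal4-RORγ (mouse) and UAS-Photinus luciferase; cells given compound 1 h before 700 uM copper sulfate induction, then incubated 20 h at ambient temperature.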
MCF10A rereplic: inducers of DNA re-replication in MCF 10A breast cells; MCF 10A DNA re-replication, Hoechst nuclear intensity, 48 h; Potency, µM (doses to about 46.1 µM), hits mostly activators; actives 2.9% (n = 350,000); AID 624296; further: nearly all actives have a fitted effect of over 50% in size
Giardia killer: Giardia lamblia killing; actives 0.15% (n = 340,000); Giardia lamblia trophozoite viability; activity change, % at 7.66 µM, hits read low; in the data active means activity change below about -80%; inconclusive means between about -30% and that limit;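 further: parasites exposed to compound for two days anaerobically before the ATP read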
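Trophozoites 100 cells/well + cpd; 48 hrs, 37 deg C, anaerobic. ATPLite 1-Step added, 15-30 min RT, luminescence read (ATP-based viability).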
SW480 rerep: induces DNA re-replication in SW480 colon adenocarcinoma cells; SW480 DNA re-replication, Hoechst DNA content imaging, 48 h; Potency, µM (highest dose often 46.1 µM), actives largely listed as activators; actives 1.8% (n = 340,000); AID 624297; further: nearly all actives have a fitted effect of over 55% in size
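Image-based read-out: total Hoechst fluorescence of nuclei (405 nm excitation, 500-530 nm emission), with hits raising the fraction of high-intensity nuclei. SW480 colon cells incubated 48 hr with compounds at 37 C.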
Of the large screens only hits and unclear results are named; the others gave an inactive call. Only some compounds are listed: those with a hit (about 8.3% of all), similar ones and a draw of the others. Unless noted, the call rests on the fitted dose curve; in most records, active means well fitted curve in the direction sought with a large enough effect; inconclusive means small, poorly fitted or top-dose-only effect, or another doubt; inactive means no such curve, though single readings can be large; an effect the other way counts as inactive or inconclusive.

O=S(=O)(c1ccc(Cl)cc1)N1CCN(Cc2ccc(O)c3ncccc23)CC1	VP16 counter 2.8µM, RORg inh 1µM, MCF10A rereplic inconclusive, SW480 rerep inconclusive
O=C(CN1C(=O)S/C(=C\c2ccc(Cl)cc2)C1=O)NC1C=CS(=O)(=O)C1 (configuration not stated)	BCR signal inh inconclusive, MCF10A rereplic inconclusive, SW480 rerep 23.1µM
COc1ccc(S(=O)(=O)NCCc2c[nH]c3ccc(Cl)cc23)cc1	MCF10A rereplic inconclusive, SW480 rerep inconclusive (no result: VP16 counter, RORg inh)
CC1CCN(S(=O)(=O)c2ccc3c(c2)oc(=O)n3CC(=O)O)CC1	none (no result: VP16 counter, RORg inh, MCF10A rereplic, Giardia killer, SW480 rerep)
COCCn1c(CCc2ccccc2)n[nH]c1=S	VP16 counter inconclusive, RORg inh 11µM, Giardia killer inconclusive
COc1ccc(CCNC(=O)C2CC=CCC2C(=O)O)cc1 (configuration not stated)	none
COCC(C)N=C1NN=C(c2cc(C)n(Cc3ccccc3Cl)c2C)CS1 (configuration not stated)	BCR signal inh inconclusive
CC(=O)Nc1ccc(S(=O)(=O)NC2CCCCCC2)cc1	none
O=C(NCc1cccnc1)/C(=C/c1ccc(-c2cccc(Cl)c2)o1)S(=O)(=O)c1ccccc1	VP16 counter inconclusive, BCR signal inh inconclusive, RORg inh 11µM, MCF10A rereplic inconclusive
COc1ccc(C(=O)Nc2c(N)nc[nH]c2=O)cc1	none (no result: VP16 counter, BCR signal inh, RORg inh)
CSc1ccccc1OCc1cc(C(=O)NCCCn2nc(C)cc2C)no1	BCR signal inh inconclusive
NS(=O)(=O)c1ccc(CNC(=O)/C=C/c2ccc(S(=O)(=O)N3CCOCC3)cc2)cc1	BCR signal inh inconclusive
O=C(Nc1ccccc1)c1ccc(Nc2c([N+](=O)[O-])cc([N+](=O)[O-])c3ccccc23)cc1	BCR signal inh inconclusive
COc1cccc(N2CCN(C(=O)c3ccc(-c4ccccc4)cc3)CC2)c1	BCR signal inh inconclusive
Cc1c(Cl)cccc1NC(=S)NC1CC1	VP16 counter inconclusive, RORg inh 10µM
COC(=O)c1[nH]c2c(c1C)C(=O)CC(c1cccs1)C2 (configuration not stated)	BCR signal inh inconclusive, MCF10A rereplic 2.06µM, Giardia killer inconclusive, SW480 rerep inconclusive
Cc1ccc(NC(=O)c2nc(S(=O)(=O)Cc3ccccc3C)ncc2Cl)cc1C	VP16 counter 5.01µM, BCR signal inh inconclusive, RORg inh inconclusive, MCF10A rereplic inconclusive, Giardia killer inconclusive, SW480 rerep inconclusive
Cc1nn(-c2ccccc2)c2nc(-c3ccncc3)cc(C(=O)NCc3ccco3)c12	BCR signal inh inconclusive, MCF10A rereplic inconclusive, SW480 rerep inconclusive
COn1c(=S)[nH]c2ccccc2c1=O	BCR signal inh inconclusive, RORg inh inconclusive
N=c1c(C(=O)NC2CCCC2)cc2c(=O)n3ccccc3nc2n1C1CCCC1	SW480 rerep 16µM
CCCCOc1cccc(C(=O)NC(=S)Nc2cccc(C(F)(F)F)c2)c1	VP16 counter 2.82µM, RORg inh 4.47µM, SW480 rerep inconclusive
CCOC(=O)C(C)Oc1cccc2c(=O)n(CC(=O)NCc3ccc4c(c3)OCO4)ccc12 (configuration not stated)	BCR signal inh inconclusive, MCF10A rereplic 6.51µM, SW480 rerep 4.11µM
CC1CCN(C(=O)Cn2c(=O)c3cccn3c3ccccc32)CC1	none
Cc1cc(Cl)ccc1NC(=S)NCc1cccs1	VP16 counter 8.91µM, RORg inh 3.98µM
CN1CCc2nc(NC(=O)COc3ccc(C#N)cc3)sc2C1	none
Cc1cc(C(=O)NCCN2CCN(c3cccc(Cl)c3)CC2)n(-c2ccccc2)n1	BCR signal inh inconclusive, MCF10A rereplic 25.9µM, SW480 rerep 8.2µM
COc1cccc(/C=N/NC(=O)c2ccc([N+](=O)[O-])cc2Cl)c1O	VP16 counter 0.631µM, BCR signal inh inconclusive, RORg inh 0.355µM, MCF10A rereplic inconclusive, SW480 rerep inconclusive
CC(=O)C1(C)CCC2C3C=C(C)C4=CC(=O)CCC4(C)C3CCC21C (configuration not stated)	MCF10A rereplic 16µM (no result: VP16 counter, BCR signal inh, RORg inh)
COc1ccc(S(=O)(=O)N(C)C[C@H]2Oc3ccc(NS(=O)(=O)c4cccs4)cc3C(=O)N([C@H](C)CO)C[C@@H]2C)cc1	MCF10A rereplic 3.26µM, SW480 rerep inconclusive (no result: VP16 counter, BCR signal inh, RORg inh)
Cc1cc(Cl)n2ncc(-c3ccccc3)c2n1	VP16 counter inconclusive, BCR signal inh inconclusive, RORg inh 15.8µM, MCF10A rereplic inconclusive
CCn1c(-c2csc3c2CCC(C)C3)n[nH]c1=S (configuration not stated)	VP16 counter 2.8µM, RORg inh 2µM
COc1ccc(C2c3c(ncn(CCCO)c3=N)Oc3ccc4ccccc4c32)cc1OC (configuration not stated)	BCR signal inh inconclusive, MCF10A rereplic inconclusive, SW480 rerep inconclusive
CCOC(=O)c1cccc(C(=O)Nc2nc3ccc(OC)cc3s2)n1	VP16 counter inconclusive, RORg inh 11.2µM, Giardia killer inconclusive
COc1ccc(NC(=S)Nc2ccc(Oc3ccccc3)cc2)cc1	none
CCOC(=O)COc1cccc2c(=O)n(CC(=O)NCc3ccccc3)ccc12	BCR signal inh inconclusive, MCF10A rereplic 1.46µM, SW480 rerep inconclusive
CN(C)/N=C/c1ccc(/C=N/NC(N)=S)o1	VP16 counter inconclusive, BCR signal inh inconclusive, RORg inh 14µM
O=C(/C(=C/c1ccc(Cl)cc1)c1nc2ccccc2[nH]1)c1cccs1	VP16 counter inconclusive, BCR signal inh inconclusive, RORg inh 3.16µM, MCF10A rereplic 5.17µM, SW480 rerep inconclusive
Cc1ccc(-n2nnnc2SCCNS(=O)(=O)c2ccccc2)cc1C	none
CCN(CC)CCNC(=O)c1cn(-c2ccccc2)nc1-c1cccs1	none
Cc1cccc(C(=O)Oc2ccc(/C=N/NC(=O)c3ccccc3O)cc2)c1	VP16 counter 3.55µM, BCR signal inh inconclusive, RORg inh 3.55µM
CC(CN1CCN(C)CC1)OC(=O)c1cccc(Cl)c1 (configuration not stated)	none
COc1ccc(C2=Nn3c(nnc3-c3ccc(OC)c(OC)c3)SC2)cc1OC	none (no result: BCR signal inh, MCF10A rereplic, Giardia killer, SW480 rerep)
COc1cc2c(cc1OC)CN(C(=O)c1ccc([N+](=O)[O-])o1)CC2	BCR signal inh inconclusive, MCF10A rereplic inconclusive, Giardia killer inconclusive, SW480 rerep 6.5µM
COc1ccc(NS(=O)(=O)c2ccc(-c3coc(C)n3)cc2)cc1	RORg inh inconclusive
O=C(C1CC1)N1CCC(c2nc(-c3ccc(S(=O)(=O)NCC4CCCO4)cc3)no2)CC1 (configuration not stated)	BCR signal inh inconclusive (no result: VP16 counter)
COCCn1c(C)nnc1SCC(=O)NNC(=O)c1ccc(Br)cc1	none
